This is an account of results in PubChem BioAssay (Tox21).

Experiment [1] can be described thus: qHTS assay to identify small molecule antagonists of the thyroid receptor (TR) signaling pathway (AID 743065). Further: nearly all actives have a fitted effect of over 55% in size. Further: potency means the concentration at half of the fitted maximal effect. The essentials: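 GH3.TRE-Luc rat pituitary cells carrying two TR response elements driving luciferase were plated for 4 h, given compound plus 1 nM T3 (final), and incubated 23.5 h at 37 C. ONE-Glo luminescence measured reporter inhibition; CellTiter-Fluor fluorescence tracked cytotoxicity.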

Experiment [2] relates to thyroid hormone receptor (rat, GH3 cells). Briefly: qHTS assay to identify small molecule agonists of the thyroid receptor (TR) signaling pathway (AID 743066; calls by dose curve).
A short description of experiment [3]: qHTS assay to identify small molecule antagonists of the estrogen receptor alpha (ER-alpha) signaling pathway - cell viability counter screen (AID 743074; calls by dose curve; further: nearly all actives have a fitted effect of over 45% in size).
Experiment [4] can be described thus: qHTS assay to identify small molecule antagonists of the estrogen receptor alpha (ER-alpha) signaling pathway using the BG1 cell line - cell viability counter screen (AID 743081).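 Further: compound given together with 17beta-estradiol as the ER stimulus; series mostly up to about 70 µM; nearly all actives have a fitted effect of over 45% in size.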
In another experiment the target is Aromatase (Homo sapiens) (UniProt P11511). Nature of the experiment: qHTS assay to identify aromatase inhibitors (AID 743083). Further: nearly all actives have a fitted effect of over 55% in size. Further: potency means the concentration at half of the fitted maximal effect.
Experiment [5] in a line: qHTS assay to identify aromatase inhibitors - cell viability counter screen (AID 743084).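 Further: cells stimulated with testosterone during compound exposure; nearly all actives have a fitted effect of over 55% in size.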
For experiment [6], the target named is Estrogen receptor (Homo sapiens) (UniProt P03372). Briefly: qHTS assay to identify small molecule antagonists of the estrogen receptor alpha (ER-alpha) signaling pathway (AID 743069; active means well fitted curve in the direction sought with a large enough effect in the signal ratio in the repeat runs, not every such curve was filed as active; inconclusive means weak or mixed curves, or effect the other way; inactive means no such curve, though single readings can be large or run the other way; the % refers to the signal ratio). The essentials: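 HEK293 cells stably carrying an ER-alpha-UAS-bla beta-lactamase reporter were pre-cultured overnight in 2% charcoal-stripped FBS medium. Test compounds in DMSO were added together with 17beta-estradiol for 18 hr at 37C. Read-out was fluorescence after 2 hr with LiveBLAzer B/G FRET substrate at room temperature.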

For experiment [7] the target is unchanged. Nature of the experiment: qHTS assay to identify small molecule agonists of the estrogen receptor alpha (ER-alpha) signaling pathway (AID 743075; calls by dose curve; further: potency means the concentration at half of the fitted maximal effect).
Experiment [8] has the same target. Briefly: qHTS assay to identify small molecule agonists of the estrogen receptor alpha (ER-alpha) signaling pathway using the BG1 cell line (AID 743079). Further: nearly all actives have a fitted effect of over 20% in size. Further: potency means the concentration at half of the fitted maximal effect.
Experiment [9] is described as follows: qHTS assay to identify small molecule antagonists of the estrogen receptor alpha (ER-alpha) signaling pathway using the BG1 cell line (AID 743080; calls by dose curve;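 further: BG1 cells stimulated with 17beta-estradiol alongside compound; nearly all actives have a fitted effect of over 25% in size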; further: potency means the concentration at half of the fitted maximal effect). In short, it runs like this:
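Quantitative HTS on the Tox21 10K library: BG1 cells with endogenous ER-alpha and ERE-luciferase reporter, 17beta-estradiol stimulation, 21.5 h compound exposure, luminescence endpoint with parallel fluorescence cytotoxicity counter-read.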

Where “and” joins values, the source holds several entries; their conditions need not be identical. Identical values can stand only once. Calls of active or inactive are those of the source. Unless noted, the call rests on the fitted dose curve; in most records, active means well fitted curve in the direction sought with a large enough effect in the repeat runs; inconclusive means weak or mixed curves; inactive means no such curve, though single readings can be large; an effect the other way counts as inactive or inconclusive.

Chain of Estrogen receptor (Homo sapiens) (P03372 whole entry, looked up): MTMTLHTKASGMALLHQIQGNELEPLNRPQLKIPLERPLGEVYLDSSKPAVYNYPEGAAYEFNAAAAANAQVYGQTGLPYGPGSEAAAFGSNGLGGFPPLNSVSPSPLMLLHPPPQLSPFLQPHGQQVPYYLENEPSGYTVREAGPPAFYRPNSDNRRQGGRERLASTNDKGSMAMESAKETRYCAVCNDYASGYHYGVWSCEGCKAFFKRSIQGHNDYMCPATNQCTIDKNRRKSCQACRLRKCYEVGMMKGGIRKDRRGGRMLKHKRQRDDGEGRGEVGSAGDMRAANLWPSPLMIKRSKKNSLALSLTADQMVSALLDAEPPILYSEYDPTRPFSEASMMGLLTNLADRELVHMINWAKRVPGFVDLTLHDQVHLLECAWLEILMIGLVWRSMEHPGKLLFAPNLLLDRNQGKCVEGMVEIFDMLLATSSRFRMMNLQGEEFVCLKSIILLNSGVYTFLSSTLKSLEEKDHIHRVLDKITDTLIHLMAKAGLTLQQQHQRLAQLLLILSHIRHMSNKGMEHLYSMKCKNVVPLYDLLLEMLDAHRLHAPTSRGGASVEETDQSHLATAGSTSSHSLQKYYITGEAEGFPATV
Chain of Aromatase (Homo sapiens) (P11511 whole entry, looked up): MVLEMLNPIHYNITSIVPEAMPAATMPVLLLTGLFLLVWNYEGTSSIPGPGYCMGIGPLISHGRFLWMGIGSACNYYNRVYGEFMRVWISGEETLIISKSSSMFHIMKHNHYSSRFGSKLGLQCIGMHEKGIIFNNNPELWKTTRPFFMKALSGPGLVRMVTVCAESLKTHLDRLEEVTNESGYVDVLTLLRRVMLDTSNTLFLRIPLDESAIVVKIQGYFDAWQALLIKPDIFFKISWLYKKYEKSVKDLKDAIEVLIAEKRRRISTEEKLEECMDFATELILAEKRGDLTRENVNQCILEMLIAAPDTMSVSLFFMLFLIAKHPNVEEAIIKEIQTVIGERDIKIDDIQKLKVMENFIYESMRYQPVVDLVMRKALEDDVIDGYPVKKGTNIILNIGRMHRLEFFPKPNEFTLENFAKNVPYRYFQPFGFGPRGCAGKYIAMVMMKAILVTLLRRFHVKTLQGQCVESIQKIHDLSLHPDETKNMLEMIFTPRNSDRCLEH

For the compound `CC(C)(O)C(=O)O`, the Potency result in [1] and in experiment [4] was “inactive” in each case. The call in experiment [2] and in experiment [3] was inactive.
Turning to `Nc1nc(Cl)nc2c1ncn2[C@H]1C[C@H](O)[C@@H](CO)O1`, the Potency in experiment [1] is 298 nM (active) and 48.2 nM (active). Moreover, the call in experiment [2] and in [3] was inactive. Further, the Potency result (in experiment [4]; in the experiment with Aromatase (Homo sapiens); in experiment [5]) was “inactive” throughout.
In the case of `CC(=O)Nc1ccccc1O`, the Potency result (in experiment [1]; in experiment [4]; with Aromatase (Homo sapiens); in experiment [5]) was “inactive” in each case. Further, the outcome in [2] and in [3] was inactive.
`COc1ccc(CN(CCN(C)C)c2ncccn2)cc1`: the Potency entry (in [1]; in experiment [4]; with Aromatase (Homo sapiens); in experiment [5]) was “inactive” throughout. The call in [2] and in experiment [3] was inactive.
`O=C(O)c1cc(C(=O)O)cc([N+](=O)[O-])c1`: the Potency result (in experiment [1]; in experiment [4]; with Aromatase (Homo sapiens); in experiment [5]) was “inactive” each time. Moreover, the compound was classed as inactive in experiment [2] and in experiment [3].
With `O=[N+]([O-])c1ccccc1CCO`, the Potency result (in experiment [1]; in experiment [4]; in the experiment with Aromatase (Homo sapiens); in [5]) was “inactive” throughout. Moreover, the outcome in [2] and in experiment [3] was inactive.
As for `CCC(C)C1N=C(C)C(C)S1` (stereo not drawn), the Potency entry in experiment [1] and in [4] was “inactive” each time. Further, the compound was called inactive in experiment [2] and in experiment [3].
Consider `Clc1ccccc1-c1nc(-c2ccncc2)no1`, for which the Potency result (in experiment [1]; in experiment [4]; in the experiment with Aromatase (Homo sapiens); in experiment [5]) was “inactive” in each case. Further, the result in experiment [2] and in experiment [3] was inactive.
Regarding `Cc1cccc(C)c1NC(=O)CN1CCCC1`, the Potency entry (in experiment [1]; in experiment [4]; in the experiment with Aromatase (Homo sapiens); in experiment [5]) was “inactive” each time. The result in experiment [2] and in experiment [3] was inactive.
`Sc1nc(S)nc(S)n1`: the Potency result (in [1]; in experiment [4]; in the experiment with Aromatase (Homo sapiens); in experiment [5]) was “inactive” in each case. In addition, the call in experiment [2] and in experiment [3] was inactive.
For the compound `CC(=O)S[C@H](C(=O)N[C@H]1Cc2ccccc2[C@H]2CCC[C@@H](C(=O)O)N2C1=O)C(C)C`, the Potency result (in [1]; in experiment [4]; with Aromatase (Homo sapiens); in experiment [5]) was “inactive” each time. Further, the outcome in [2] and in experiment [3] was inactive.
For `[O-][n+]1ccc(Cl)cc1`, the Potency entry in [1] and in experiment [4] was “inactive” each time. The compound was classed as inactive in [2] and in experiment [3].
Regarding `O=C(O)c1ccncc1`, the Potency entry (in experiment [1]; in experiment [4]; with Aromatase (Homo sapiens); in [5]) was “inactive” throughout. Further, the outcome in experiment [2] and in experiment [3] was inactive.
Regarding `Cc1c(Cl)cccc1[N+](=O)[O-]`, the Potency entry (in experiment [1]; in experiment [4]; with Aromatase (Homo sapiens); in [5]) was “inactive” in each case. Besides, the outcome in experiment [2] and in experiment [3] was inactive.
Regarding `CCOc1ccccc1O`, the Potency result (in experiment [1]; in [4]; with Aromatase (Homo sapiens); in experiment [5]) was “inactive” throughout. Besides, the result in experiment [2] and in [3] was inactive.
For `Cc1c(-c2cccnc2)c2ccccc2n1CCCCC(=O)O`, the Potency entry in experiment [1], in experiment [4] and in experiment [5] was “inactive” throughout. The compound was classed as inactive in experiment [2] and in experiment [3]. For the same compound, the Potency in the experiment with Aromatase (Homo sapiens) was 43.3 µM (active).
As to `COC(=O)C(C)(C)C`, the Potency entry (in experiment [1]; in experiment [4]; with Aromatase (Homo sapiens); in [5]) was “inactive” throughout. The compound was classed as inactive in experiment [2] and in experiment [3].
As to `O=C1c2ccccc2C(=O)c2c1ccc(O)c2O`, the Potency entry (in experiment [1]; in [4]; in the experiment with Aromatase (Homo sapiens)) was “inactive” each time. Also, the compound was called inactive in experiment [2] and in [3].
For `CC/C=C\CCO`, the Potency entry in experiment [1] and in experiment [4] was “inactive” each time. Also, the result in [2] and in experiment [3] was inactive.
Take `c1ccc(CN(Cc2ccccc2)Cc2ccccc2)cc1`: the Potency entry (in experiment [1]; in [4]; in the experiment with Aromatase (Homo sapiens); in [5]) was “inactive” throughout. Also, the call in experiment [2] and in experiment [3] was inactive.
For `CC(=O)OCC(=O)[C@@]1(O)CC[C@H]2[C@@H]3CCC4=CC(=O)C=C[C@]4(C)[C@@]3(F)[C@@H](O)C[C@@]21C`, the Potency entry (in experiment [1]; in [4]; in the experiment with Aromatase (Homo sapiens); in experiment [5]) was “inactive” each time. The call in [2] and in experiment [3] was inactive.
As to `CCC(=O)O[C@@H]1C[C@H]2CC[C@]1(C)C2(C)C`, the Potency entry (in experiment [1]; in experiment [4]; with Aromatase (Homo sapiens); in [5]) was “inactive” throughout. The compound was called inactive in [2] and in [3].
Turning to `CCC(C)CCCC(C)(C)O` (stereo not drawn), the Potency entry (in experiment [1]; in experiment [4]; in the experiment with Aromatase (Homo sapiens); in experiment [5]) was “inactive” each time. The outcome in experiment [2] and in experiment [3] was inactive.
On to `CC(CN=Cc1ccccc1O)N=Cc1ccccc1O` (stereo not drawn), for which the Potency entry (in experiment [1]; in experiment [4]; with Aromatase (Homo sapiens); in experiment [5]) was “inactive” in each case. The result in [2] and in experiment [3] was inactive.
For the compound `O=C(Nc1ccc2c(c1)Cc1ccccc1-2)C(F)(F)F`, the Potency result (in [1]; in experiment [4]; with Aromatase (Homo sapiens); in experiment [5]) was “inactive” in each case. The call in [2] and in experiment [3] was inactive.
Consider `CC(C(=O)O)c1ccc2c(c1)Cc1cccnc1O2` (stereo not drawn), for which the Potency entry (in experiment [1]; in experiment [4]; with Aromatase (Homo sapiens); in experiment [5]) was “inactive” throughout. For the same compound, the outcome in experiment [2] and in [3] was inactive.
As for `OCCOc1cccc(OCCO)c1`, the Potency entry (in [1]; in [4]; with Aromatase (Homo sapiens); in experiment [5]) was “inactive” each time. In addition, the compound was classed as inactive in experiment [2] and in [3].
In the case of `CC(=O)Oc1cccc2c1C(=O)c1c(OC(C)=O)cc(C(=O)O)cc1C2=O`, the Potency result (in [1]; in [4]; with Aromatase (Homo sapiens); in experiment [5]) was “inactive” each time. In addition, the compound was classed as inactive in [2] and in experiment [3].
Turning to `Nc1ccc(C(=O)Oc2ccccc2)c(O)c1`, the outcome in [2] and in experiment [3] was inactive. Moreover, the Potency entry (in experiment [6]; in experiment [4]; with Aromatase (Homo sapiens)) was “inactive” each time. For the same compound, the Potency in [7] is 13.4 µM [inconclusive] (active); in experiment [8], 6.68 µM (active).
Take `CCN(CCCCOC(=O)c1ccc(OC)c(OC)c1)C(C)Cc1ccc(OC)cc1` (stereo not drawn): the compound was called inactive in experiment [2] and in experiment [3]. The Potency entry (in experiment [6]; in experiment [7]; in experiment [8]; in experiment [9]; in experiment [4]; with Aromatase (Homo sapiens)) was “inactive” each time. Also, the Potency entry in [5] is “inactive”.
`COc1cccc([C@H](O)C2CCN(CCc3ccc(F)cc3)CC2)c1OC`: the compound was called inactive in experiment [2] and in experiment [3]. Further, the Potency entry (in [6]; in [7]; in experiment [8]; in experiment [9]; in experiment [4]; with Aromatase (Homo sapiens)) was “inactive” throughout. Moreover, in experiment [5], the Potency entry is “inactive”.
On to `CC1(COc2ccc(CC3SC(=O)NC3=O)cc2)CCCCC1` (stereo not drawn), for which the Potency in [1] is 11.9 µM (active). Further, the Potency entry in experiment [7], in experiment [9], in experiment [4] and in experiment [5] was “inactive” throughout.
Consider `CC1=C(C)C(=O)C(CCCCC#CCCCC#CCO)=C(C)C1=O`, for which the Potency result in experiment [7], in experiment [4] and in [5] was “inactive” throughout. Also, the Potency in experiment [9] is 15 µM (active).
`CC(O)C(C)O` (stereo not drawn): the Potency result (in experiment [1]; in experiment [4]; with Aromatase (Homo sapiens); in experiment [5]) was “inactive” each time. For the same compound, in experiment [3], the compound was classed as inactive.
